Screening data (PubChem BioAssay)
This is a sample that favours compounds with a hit; in the whole collection about 14% have one here.
Shiga inhibitor – A qHTS for Small Molecule Inhibitors of Shiga Toxin | Vero cells, Shiga toxin protein synthesis inhibition reporter | inhibition, % at 38.7 µM | 9.2% of 290,000 active; in the data active = inhibition mostly above about 28%, no sharp cut-off; inactive = mostly below about 43%; note: 0% is about no effect
Giardia FBPA inh – qHTS Assay for Inhibitors of Fructose-1,6-bisphosphate Aldolase from Giardia Lamblia | Potency, µM (titrated, usually from 59.6 µM), without a hit: at the highest dose activity, negative = inhibition, usual class: inhibitors | AID 2451, 2010 | 0.71% of 290,000 active | A8B2U2 | purified Giardia FBPA; note: potency is the fitted concentration of half-maximal effect; % is set by controls: 0 for no effect and ±100 for the full control effect; nearly all actives have a fitted effect of over 55% in size
Target sequence (A8B2U2 whole entry, looked up): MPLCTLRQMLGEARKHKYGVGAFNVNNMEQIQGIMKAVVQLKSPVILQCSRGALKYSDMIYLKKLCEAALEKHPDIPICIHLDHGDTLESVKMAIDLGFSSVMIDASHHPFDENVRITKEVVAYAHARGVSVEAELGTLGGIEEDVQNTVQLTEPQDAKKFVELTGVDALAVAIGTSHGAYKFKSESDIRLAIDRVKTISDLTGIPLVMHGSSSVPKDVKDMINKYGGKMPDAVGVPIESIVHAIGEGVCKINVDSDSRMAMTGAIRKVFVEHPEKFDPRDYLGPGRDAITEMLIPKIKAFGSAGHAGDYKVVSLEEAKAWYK
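40 nM FBPA preincubated 10 min at RT with compound (up to 57.5 uM final), then substrate plus GAPDH/TPI/NAD/arsenate coupling and diaphorase/resazurin added. Fluorescence read after 20 min at RT, 525/598 nm.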
NS1 function inh – qHTS Assay for Inhibitors of Influenza NS1 Protein Function. 0.4% of 270,000 active. Potency, µM (series often up to 46.1 µM), without a hit: top-dose activity, positive = more growth. AID 2326, 2010; calls by dose curve; note: potency is the fitted concentration of half-maximal effect; actives are rising curves; nearly all actives have a fitted effect of over 50% in size
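In this qHTS, NS1 from influenza A is expressed in budding yeast, where it slows growth. Cells are switched from glucose to 2% galactose medium (pH 6.0, -URA), treated with compound, and growth recovery is read at OD600.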
CHX counter – Cycloheximide Counterscreen for Small Molecule Inhibitors of Shiga Toxin | max response, % | 12% of 300,000 active | cell reporter, cycloheximide protein synthesis inhibition counterscreen; in the data active = max response mostly above about 13%, no sharp cut-off; inactive = mostly below about 14%; note: read at 38.3 µM for the half of the compounds with a filed dose; 0% is about no effect
LmPK inh – qHTS Assay for Inhibitors of Leishmania Mexicana Pyruvate Kinase (LmPK). AID 1721, 2009. purified LmPK, Kinase-Glo ATP luminescence, 1 h. Q27686. Potency, µM (highest dose often 57.5 µM), for inactives: at the highest dose activity change, negative = inhibition, usual class: inhibitors. 0.37% of 290,000 active; note: potency is the fitted concentration of half-maximal effect; % is set by controls: 0 for no effect and ±100 for the full control effect
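Kinase-Glo luminescence read after 1 h RT reaction of 0.1 nM LmPK with 0.5 mM PEP and 0.1 mM ADP. Activity scaled between uninhibited and enzyme-free controls.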
Numbers without * were called inactive; ? = inconclusive; . = no result given; [ ] = remark or other dose. Unless noted, calls come from the whole dose curve; as a rule, active = well fitted curve in the direction sought with a large enough effect; inconclusive = small, poorly fitted or top-dose-only effect, or another doubt; inactive = no such curve, though single readings can be large; an effect the other way counts as inactive or inconclusive.

SMILES | Shiga inhibitor | Giardia FBPA inh | NS1 function inh | CHX counter | LmPK inh
CCc1cccc(N=c2c([N+](=O)[O-])nn(-c3ccc(Cl)cc3)n2O)c1 | 21.4 | -20.0% | -2.5% | 2.5 | 0.3%
CC(=O)Oc1cc2c(C(=O)NCc3ccncc3)c(C)oc2c2ccccc12 | 13.4 | ? | -3.9% | 8.6* | 3.8%
COc1ccc(N=CC2=C(O)CC(C)(C)CC2=O)cc1 | 64.8* | -2.4% | -14.8% | 36.3* | 13.9%
O=C(Cc1ccc(O)cc1)NC1CCCCCC1 | 68.9* | 3.0% | -2.1% | 42.1* | -0.6%
CCCC(=O)Nc1ccc(C(=O)n2ccc(C)n2)cc1 | 30.8 | -3.8% | -4.9% | 11.0* | 0.3%
CCOC(=O)c1c(C)oc2c1c(C=NCCC(=O)O)c(O)c1ccccc12 | 42.5 | ? | . | 6.8 | 0.0%
Fc1cccc(NC(=S)NC2CCCCCCC2)c1 | 75.4* | . | -105.7% | 35.2* | 0.6%
CC1CCN(C(=O)CCCC(=O)O)CC1 | -6.6 | 6.3% | -6.9% | -1.2 | 1.4%
O=C(Nc1nc(-c2ccccc2)cs1)c1cccnc1 | 26.5 | 3.4% | 2.8% | 18.2 | 5.3%
COc1cccc(-c2ccc3ncnc(NCc4cnc(C)cn4)c3c2)c1 | . | 7.1% | . | . | .
Cc1ccc(NS(=O)(=O)c2ccc(CCC(=O)NC3CC3)cc2)cc1 | -17.5 | 2.8% | 2.2% | -1.6 | 4.1%
COc1cccc(C(=O)Nc2ccncc2)c1OC | . | -4.5% | -5.5% | 0.7 | -0.1%
CCOC(=O)c1ccc2nc(C)c(CC)c(Cl)c2c1 | 49.6 | 0.4% | -5.4% | 8.7 | -2.2%
O=C(NCC(=O)N1CCCCC1)c1ccc(Cl)cc1Cl | 58.3* | -0.8% | 7.3% | 49.3* | -9.0%
O=Cc1ccsc1B(O)O | . | -1.2% | . | . | .
c1ccc(CCNc2ncnc3nc[nH]c23)cc1 | 44.6* | -7.0% | -1.4% | 37.6* | -3.3%
CCN(CC)c1ccc(/C=N/n2c(-c3ccccc3Br)n[nH]c2=S)cc1 | -10.5 | 4.0% | 6.5% | -2.4 | -17.4%
CCOC(=O)c1ccc(N2CSC3=C(C#N)C(c4ccc(OC)cc4OC)CC(=O)N3C2)cc1 (stereo unspecified) | 49.4 | ? | -30.4% | -3.1 | 1.4%
Clc1ccc(-c2nnc(-c3ccccc3)c(N3CCSCC3)n2)cc1 | -4.7 | 0.8% | -51.5% | 0.9 | 7.9%
Cc1cc(CNC(=O)c2cc(COc3ccc(F)c(F)c3)on2)nn1C | 63.7* | 3.4% | -14.8% | 46.4* | 1.2%
O=C(O)CC1SC(N/N=C/c2ccc(Br)cc2)NC1=O (stereo unspecified) | 79.1* | 12.4% | . | 44.1* | -16.8%
COCC1CCN(C(=O)c2ccc3oc(CCCc4ccccc4)nc3c2)C1 (stereo unspecified) | 39.3 | . | -5.7% | 28.7* | -3.1%
Cc1ccccc1S(=O)(=O)Cc1ccc(C(=O)NCCCN2CCC(C)CC2)o1 | -4.6 | -5.6% | -2.6% | -1.6 | 3.2%
Cc1ccc(S(=O)(=O)NC(=O)NCCc2ccccc2)cc1 | 89.4 | 10.0% | . | 14.5* | -0.3%
O=C(Nc1ccc(Cl)cc1)N1CCc2ccccc2C1 | -12.9 | 5.8% | -2.5% | -1.9 | ?
SMILES | Shiga inhibitor | Giardia FBPA inh | NS1 function inh | CHX counter | LmPK inh
CCNc1nc2c(c(=O)n(C)c(=O)n2C)n1CCCc1ccccc1 | -6.1 | 6.2% | 2.6% | -1.0 | -0.1%
CC(=O)Nc1ccc(/C=N/N2CCCCC2)cc1 | 116.3* | -1.6% | . | 44.4* | 1.5%
NC(=O)CSc1oc(-c2ccco2)nc1S(=O)(=O)c1ccc(Br)cc1 | 21.9 | -12.5% | 2.0% | 10.6 | -5.7%
CCn1c(C)cc(O)c(C(=O)Nc2cccc(Cl)c2)c1=O | 6.2 | . | -3.7% | -7.0 | -3.9%
CCOc1ccc(-c2cc(C(=O)N3CCN(C)CC3)c3ccccc3n2)cc1 | 49.6* | -3.2% | -16.1% | 38.2* | -8.5%
Cc1cc(/C(N)=N/OC(=O)c2ccc(Cl)cc2)no1 | 60.6* | 7.4% | -3.6% | 35.1* | 15.8µM*
CCn1cc(CN2N=C(C)CC2c2ccccc2)c(C)n1 (stereo unspecified) | -9.9 | 1.8% | -8.0% | -4.3 | 0.3%
COCCCNC(=O)c1ccc2nc3ccccc3c(=O)n2c1 | -1.1 | . | -6.2% | 12.9* | -2.5%
NC(=O)c1c(NC(=O)CN2CCCC2)sc2c1CCCC2 | 20.6* | 3.2% | -3.5% | 25.8* | -2.0%
O=C(O)CC/C(=N\NC(=O)CNC(=O)c1cccc(Cl)c1)c1ccccc1 | -2.4 | 5.4% | . | 11.3 | 2.9%
COc1ccc2c(c1)c(CC(=O)Nc1ccccc1OC)c(C)n2C(=O)c1ccc(Cl)cc1 | -3.1 | 2.8% | 23.0% | -2.6 | -4.7%
CC(=O)Nc1sc(NC(=O)c2ccc(Cl)cc2)nc1-c1cccs1 | -14.4 | -5.5% | 0.5% | -3.4 | -3.0%
N#C/C(=C\c1ccc(O)c(O)c1)C(=O)NCCCCc1ccccc1 | . | -29.2% | . | . | .
CCOc1ccc(NC(=O)NC2CCCCCCC2)cc1 | 91.4* | . | 1.3% | 50.8* | -9.0%
CC(=O)N(/N=C1/C(=O)Nc2ccccc21)c1ccccc1 | 43.9* | -0.8% | -10.7% | 28.1* | -0.6%
O=[N+]([O-])c1nn(-c2ccc(Cl)cc2)n(O)c1=NCc1ccccc1Cl | 73.9* | 1.2% | -2.1% | 35.0* | 12.3%
Cc1ccc([N+](=O)[O-])c(-c2n[nH]c(=S)n2-c2cccc(Cl)c2)c1 | -4.9 | 12.1% | 2.8% | -1.6 | 17.8µM*
C=CCSc1nnc(-c2cc3c(s2)-c2ccccc2CC3)o1 | 51.8* | -7.3% | -22.1% | 14.2* | 3.4%
Cn1cc(/C=N/Nc2ccccc2)c2ccccc21 | 29.3 | -7.2% | -4.1% | 3.6 | -1.3%
COCCCn1c(SCC(=O)Nc2ccc(C(C)=O)cc2)nc2ccccc2c1=O | 79.8* | -14.6% | -10.8% | 44.6* | -5.3%
Cc1ccc(NC(=S)N/N=C2\CC3CC=CC23)c(C)c1 (stereo unspecified) | 56.1 | -15.9% | . | 20.1* | ?
COC(=O)c1sccc1NC(=O)Nc1ccc(OC)c(OC)c1 | -6.0 | . | -6.1% | 11.9 | -4.8%
C/C(=N\NC(=O)c1cccc(Cl)c1)C1C(=O)c2ccccc2C1=O | 73.4* | -28.0% | -55.5% | 52.4* | -6.2%
CS(=O)(=O)N1CCC2(CC1)CN(C(=O)Nc1cccc(C#N)c1)C2 | . | 7.6% | . | . | .
COC(=O)[C@H](Cc1ccccc1)NC(=O)O[C@@H]1C(=O)c2ccc(OC)cc2O[C@H]1c1ccc2c(c1)OCO2 | . | -0.8% | . | . | .
CC(=O)Nc1sc(N/N=C\c2ccco2)nc1-c1cccs1 | 32.8 | -28.6% | 6.4% | 11.9* | 10.4%
CCCC(=O)Nc1ccc(C(N)=O)cc1 | 2.9 | -0.2% | . | 3.1 | 2.8%
CC(=O)N1CCc2cc(S(=O)(=O)NC(Cc3ccccc3)C(=O)O)ccc21 (stereo unspecified) | 6.3 | . | -2.9% | -0.9 | -3.2%
O=C(NCc1ccccc1)c1ccc2nnsc2c1 | -1.0 | 4.9% | -0.1% | 7.1 | 2.5%
